Assay [1] deals with DLD1. Description: cell viability (CellTiter-Glo) relative to plate median (fraction of plate median); higher = more viable cells. Particulars: 5 µM; treatment time 24 h; reporter: 7TFP. The essentials: (§1)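 Stable lentiviral TCF/Wnt firefly luciferase reporters (7TFP or TCF4/Wnt) were present in the colorectal cancer cell lines used. These cells received library compounds at a final 5 µM for 24 h, and parallel plates were read for firefly luciferase or CellTiterGlo luminescence. Each well was normalised to the plate median, and the value reported is the mean of two independent replicates.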
Background: ATP-based viability assays read luminescence as a measure of living cells.

Another assay concerns HCT116. The assay is described as above. The settings on record: 5 µM; treatment time 24 h; reporter: TCF4/Wnt. The essentials:
as §1

In assay [2] the test system is SW480. Described as above. Particulars: 5 µM; treatment time 24 h; reporter: 7TFP. The essentials: as §1
Assay [3] concerns DLD1. The assay is described as follows: TCF/Wnt firefly luciferase reporter signal relative to plate median (fraction of plate median); higher = higher Wnt reporter signal. The settings on record: 5 µM; treatment time 24 h; reporter: 7TFP. A digest of the protocol:
as §1

Assay [4] deals with SW480. Described as above. The settings on record: 5 µM; treatment time 24 h; reporter: 7TFP. A digest of the protocol:
as §1

± gives the standard deviation of the averaged measurements.

Take `C[C@@H]1CC[C@@]23CCC4(C)[C@@](C=CC5[C@@]6(C)CC[C@H](O)C(C)(C)C6CC[C@]54C)(OC2=O)C3[C@H]1C` (stereo not given in full): the cell viability turned out to be 1.025 ± 0.0071 in the assay on DLD1 [1], 1.04 ± 0.028 in the assay on HCT116 and 0.993 ± 0.0042 in the assay on SW480 [2]. Also, the “TCF/Wnt firefly luciferase reporter signal” value in the assay with DLD1 [3] is 1.06 ± 0.18; in the assay on SW480 [4] it was 0.994 ± 0.023.
Taken in the same sequence, the figures for `CN1Cc2c(N)cccc2C(c2ccccc2)C1` (stereo not given) were 1.05 ± 0.014, 1.15 ± 0.021, 1.03 ± 0.05, 1.02 ± 0.14 and 1.04 ± 0.014.
`CC1(O)CC2C(CC1O)C2(C)C` (stereo not given): the cell viability is 0.946 ± 0.051 in the assay with DLD1 [1], 0.998 ± 0.06 with HCT116 and 0.953 ± 0.011 with SW480 [2]. Besides, the “TCF/Wnt firefly luciferase reporter signal” value in the assay with DLD1 [3] stood at 0.91 ± 0.12; in the assay on SW480 [4], 0.848 ± 0.16.
For `CCN(CC)CCOC(=O)C(c1ccccc1)C1CCCCC1` (stereo not given) the same measures were 0.986 ± 0.0071, 0.938 ± 0.13, 0.978 ± 0.046, 0.996 ± 0.0057 and 1.05 ± 0.075.
Take `OC[C@H]1O[C@@](CO)(O[C@H]2O[C@H](CO)[C@@H](O)[C@H](O)[C@H]2O)[C@@H](O[C@H]2O[C@H](CO)[C@@H](O)[C@H](O)[C@H]2O)[C@@H]1O`: the cell viability with DLD1 [1] came to 1.01 ± 0.047; with HCT116, 1.05 ± 0.014; in the assay with SW480 [2], 1 ± 0.025. The “TCF/Wnt firefly luciferase reporter signal” value in the assay on DLD1 [3] was found to be 0.9905 ± 0.0078; with SW480 [4], 0.989 ± 0.073.
For `O=C(O)c1cccnc1` the same measures were 1.05 ± 0.042, 1.01 ± 0.11, 1.06 ± 0.05, 0.969 ± 0.039 and 0.976 ± 0.062.
For `C[C@H](CS)C(=O)N1CCC[C@H]1C(=O)O` the same measures were 1.04 ± 0.097, 1.02 ± 0.1, 1.09 ± 0.014, 1.04 ± 0.042 and 1.06 ± 0.021.
For `O=c1ccc2ccc(O)cc2o1` the same measures were 0.995 ± 0.036, 0.972 ± 0.014, 1.03 ± 0.028, 0.936 ± 0.13 and 0.935 ± 0.042.
Take `CCCCCCCCCCCCCCCCCCOCC(O)CO` (stereo not given): the values for the cell viability in the assay on DLD1 [1], in the assay with HCT116 and in the assay with SW480 [2] were 0.991 ± 0.084, 0.989 ± 0.073 and 1.02 ± 0.021, respectively. The “TCF/Wnt firefly luciferase reporter signal” value turned out to be 1.035 ± 0.0071 in the assay with DLD1 [3] and 1.01 ± 0.09 with SW480 [4].
Taken in the same sequence, the figures for `CC(C)(C(=O)O)c1ccc(C(O)CCCN2CCC(C(O)(c3ccccc3)c3ccccc3)CC2)cc1` (stereo not given) were 1.05 ± 0.078, 0.899 ± 0.049, 1.055 ± 0.0071, 1.05 ± 0.028 and 1.13.
For `COC1(C)CCC2OC2(C)CCC2C1CC2(C)C` (stereo not given) the same measures were 1.1 ± 0.099, 0.97 ± 0.02, 1.08 ± 0.042, 0.934 ± 0.063 and 1.02 ± 0.044.
Taken in the same sequence, the figures for `COC1=CC(=O)c2c(O)c3c(c(O)c2C1=O)OC1(Oc2c(cc4cc(C)oc(=O)c4c2O)C2OC21)C3O` (stereo not given) [Griseorhodin A] were 1.09 ± 0.11, 1.01 ± 0.04, 1.05 ± 0.021, 0.925 ± 0.057 and 1.01 ± 0.014.
Regarding `O=c1[nH]cnc2nc[nH]c12`, the cell viability was 0.987 ± 0.061 in the assay with DLD1 [1], 1.04 with HCT116 and 0.913 ± 0.044 in the assay on SW480 [2]. The results for the “TCF/Wnt firefly luciferase reporter signal” value in the assay on DLD1 [3] and in the assay with SW480 [4] were 0.969 ± 0.043 and 1, respectively.
Taken in the same sequence, the figures for `Cc1nc(C)c(Cl)c(O)c1Cl` were 1.1 ± 0.099, 1.03 ± 0.11, 1.004 ± 0.0085, 0.99 ± 0.029 and 0.917 ± 0.059.
Taken in the same sequence, the figures for `CCCCC(CC)CN=C(N)N=C(N)NCCCCCCNC(N)=NC(N)=NCC(CC)CCCC` (stereo not given) were 0.971 ± 0.0057, 0.924 ± 0.045, 1.02 ± 0.014, 1.14 ± 0.028 and 1.1 ± 0.085.
Taken in the same sequence, the figures for `N=C(N)NC(=O)c1nc(Cl)c(N)nc1N` were 0.963 ± 0.067, 0.988 ± 0.046, 1.01 ± 0.057, 0.937 ± 0.024 and 1 ± 0.084.
`CC[C@H]1C(=O)OC[C@@H]1Cc1cncn1C`: the cell viability with DLD1 [1] was determined as 0.942 ± 0.097; in the assay with HCT116, 0.948 ± 0.13; with SW480 [2], 1.015 ± 0.0071. In addition, the “TCF/Wnt firefly luciferase reporter signal” value was determined as 0.89 ± 0.15 with DLD1 [3] and 0.959 ± 0.019 in the assay on SW480 [4].
For `COc1cc(C2Oc3cc([C@H]4Oc5cc(O)cc(O)c5C(=O)[C@@H]4O)ccc3OC2CO)ccc1O` (stereo not given in full) the same measures were 1.09 ± 0.042, 1.12 ± 0.16, 1.02 ± 0.014, 0.993 ± 0.081 and 0.967 ± 0.2.
For `CCc1cn([C@H]2C[C@H](O)[C@@H](CO)O2)c(=O)[nH]c1=O` the same measures were 0.9885 ± 0.0021, 0.968 ± 0.073, 1.01 ± 0.023, 1.03 ± 0.14 and 1.08 ± 0.085.
For `C=CC(C1=CC(=O)C(OC)=CC1=O)c1ccccc1` (stereo not given) the same measures were 0.983 ± 0.0014, 1.05 ± 0.042, 1.03 ± 0.021, 0.985 ± 0.079 and 1.01 ± 0.054.
For the molecule `CN(C)CCCN1c2ccccc2Sc2ccc(Cl)cc21`, the figures for the cell viability in the assay with DLD1 [1], in the assay on HCT116 and in the assay with SW480 [2] were 1.02 ± 0.054, 0.957 ± 0.047 and 1.09 ± 0.14, respectively. The results for the “TCF/Wnt firefly luciferase reporter signal” value with DLD1 [3] and with SW480 [4] were 0.928 ± 0.12 and 0.821 ± 0.13, respectively.
Consider `NC[C@@H]1O[C@@H](O[C@H]2[C@H](O)[C@@H](O[C@H]3O[C@H](CO)[C@@H](O)[C@H](N)[C@H]3O)[C@H](N)C[C@@H]2N)[C@@H](O)[C@H](O)[C@H]1O`, for which the results for the cell viability in the assay on DLD1 [1], in the assay on HCT116 and in the assay with SW480 [2] were 0.986 ± 0.091, 1.04 ± 0.014 and 0.94 ± 0.0042, respectively. Moreover, the “TCF/Wnt firefly luciferase reporter signal” value with DLD1 [3] amounted to 1.02 ± 0.035; in the assay on SW480 [4], 0.988 ± 0.031.
Turning to `Cn1nnnc1SCC1=C(C(=O)O)N2C(=O)[C@@H](NC(=O)[C@H](OC=O)c3ccccc3)[C@H]2SC1`, the values for the cell viability with DLD1 [1], with HCT116 and in the assay on SW480 [2] were 1.02, 0.932 ± 0.056 and 1.03 ± 0.044, respectively. The “TCF/Wnt firefly luciferase reporter signal” value with DLD1 [3] was found to be 0.9225 ± 0.00071; with SW480 [4] it was 0.992 ± 0.04.
For `CCn1cc(C(=O)O)c(=O)c2cc(F)c(N3CCNCC3)cc21` the same measures were 0.944 ± 0.061, 0.98 ± 0.18, 0.926 ± 0.0014, 1.19 ± 0.042 and 1.07 ± 0.071.
Taken in the same sequence, the figures for `NCC(=O)CCC(=O)O` were 1.01 ± 0.021, 1.06 ± 0.042, 1.01 ± 0.021, 1.1 ± 0.071 and 1.07 ± 0.021.
Taken in the same sequence, the figures for `COc1ccc2c(c1)O[C@H]1c3ccc(OC)cc3OC[C@@H]21` were 0.969 ± 0.044, 0.906 ± 0.12, 0.979 ± 0.044, 0.792 ± 0.025 and 0.969 ± 0.086.
As to `NC(=O)c1cccc(N)c1`, the cell viability with DLD1 [1] was found to be 0.983 ± 0.039; in the assay with HCT116 it was 1.01 ± 0.062; with SW480 [2], 0.9685 ± 0.0035. Besides, the results for the “TCF/Wnt firefly luciferase reporter signal” value in the assay on DLD1 [3] and with SW480 [4] were 0.959 ± 0.13 and 0.853 ± 0.09, respectively.
For `COc1ccc(C(C)=O)c(O)c1` the same measures were 1 ± 0.037, 1.04 ± 0.09, 1.05 ± 0.014, 1.06 ± 0.071 and 1.03 ± 0.068.
Consider `C/C=C/CCC(=O)c1cc(C)c(O)cc1O` [Sohirnone A], for which the values for the cell viability with DLD1 [1], in the assay on HCT116 and in the assay on SW480 [2] were 1.04 ± 0.09, 1.06 ± 0.1 and 0.9585 ± 0.0078, respectively. The “TCF/Wnt firefly luciferase reporter signal” value in the assay on DLD1 [3] came out at 1.02 ± 0.082; in the assay with SW480 [4] it was 0.969 ± 0.044.
